Test systems include DU-145 prostate; K-562 leukemia; MALME-3M melanoma; MDA-MB-231 breast; RXF 393 renal; SF-268 CNS; SF-295 CNS; SF-539 CNS; UACC-257 melanoma; M14 melanoma.
Test in all cases: NCI-60 one-dose screen, 48 h (100 = growth as untreated, 0 = no growth, -100 = all killed)
What all share (details): 10 µM

This is part of a sample that, as a whole, favours compounds with a hit. Of some 83,000 tested, about 20% had one in any assay.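 Note: values are percent growth. 100 is the growth of untreated cells, values between 100 and 0 indicate rising inhibition; between -100 and 0 indicates cell death.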 A number with no mark means an inactive call. Active and inactive are the calls of the source. How the source made its calls: active means growth percent below 10; inactive means the rest.

Take `COc1ccc(-c2nnc(COc3ccc(NC(=O)Nc4ccccc4)cc3F)o2)cc1`: the growth in the assay with DU-145 prostate was 83.3%; with K-562 leukemia, 71.8%; in the assay with MALME-3M melanoma, 84.1%; with MDA-MB-231 breast, 74.8%; with RXF 393 renal it was 94.5%; with SF-268 CNS it was 78.6%. Further, the growth in the assay with SF-295 CNS was 98.6%; in the assay on SF-539 CNS it was 86.4%; with UACC-257 melanoma, 96.8%; with M14 melanoma, 89.8%.

As to `CC(=O)n1nc(C(=O)OC(C)(C)C)c2cc(F)c(F)cc21`, the growth with DU-145 prostate was 102%; with K-562 leukemia, 110%; in the assay with MALME-3M melanoma it was 98.7%; with MDA-MB-231 breast, 94%; in the assay with RXF 393 renal it was 126%; with SF-268 CNS, 101%. Moreover, the growth with SF-295 CNS was 101%; with SF-539 CNS, 104%; in the assay with UACC-257 melanoma it was 113%; in the assay on M14 melanoma it was 90.9%.

`Cc1cc(/C=C2\SC(=Nc3ccccc3)N(C3CCCC3)C2=O)c(C)n1-c1ccc(Cl)cc1`: the growth is -79.1% (active) in the assay on DU-145 prostate; -22.8% (active) with K-562 leukemia; -72.8% (active) in the assay on MALME-3M melanoma; -53% (active) in the assay with MDA-MB-231 breast; -90.2% (active) with RXF 393 renal; -47.5% (active) with SF-268 CNS. The growth is -70.3% (active) with SF-295 CNS, -70.8% (active) with SF-539 CNS, -70.8% (active) in the assay with UACC-257 melanoma and -69.9% (active) with M14 melanoma.

Turning to `CC(=O)OCC(COC(C)=O)(COC(C)=O)COC(C)=O`, the growth is 103% in the assay on DU-145 prostate; 95.4% in the assay with K-562 leukemia; 94.6% with MALME-3M melanoma; 105% in the assay with MDA-MB-231 breast; 104% in the assay with RXF 393 renal; 94.7% with SF-268 CNS. Also, the growth was 103% in the assay on SF-295 CNS, 111% in the assay with SF-539 CNS, 103% in the assay on UACC-257 melanoma and 108% in the assay with M14 melanoma.

For `Cc1cnc(C=O)c2cccc([N+](=O)[O-])c12`, the growth with DU-145 prostate is 92.3%; in the assay on K-562 leukemia it was 51.3%; in the assay on MALME-3M melanoma, 81.1%; in the assay with MDA-MB-231 breast, 93.4%; with RXF 393 renal, 93.1%; in the assay with SF-268 CNS, 88.5%. Besides, the growth with SF-295 CNS was 89.9%; in the assay with SF-539 CNS it was 90.1%; in the assay on UACC-257 melanoma it was 107%; in the assay on M14 melanoma it was 95.9%.

Regarding `Brc1ccc(-c2cn3ccnc3c(-c3ccc(Br)cc3)n2)cc1`, the growth in the assay on DU-145 prostate is 72.7%; with K-562 leukemia, 16.8%; in the assay on MALME-3M melanoma it was 39.5%; with MDA-MB-231 breast it was 46.5%; in the assay on RXF 393 renal it was 47%; in the assay on SF-268 CNS it was 56.9%. For the same compound, the growth in the assay with SF-295 CNS is 30.6%; in the assay on SF-539 CNS, 52.5%; with UACC-257 melanoma it was 67.4%; in the assay on M14 melanoma, 20.1%.

In the case of `O=C(Nc1ccc(OCc2nnc(-c3ccccc3)o2)c(F)c1)Nc1ccc(Cl)c(Cl)c1`, the growth in the assay on DU-145 prostate was 64.1%; with K-562 leukemia it was 34.4%; in the assay on MALME-3M melanoma, 57.8%; with MDA-MB-231 breast it was 64.5%; in the assay on RXF 393 renal, 56.3%; with SF-268 CNS it was 80.7%. Also, the growth with SF-295 CNS was 39.4%; in the assay with SF-539 CNS, 75.5%; in the assay on UACC-257 melanoma it was 59.9%; with M14 melanoma, 70.4%.

For the compound `COc1ccc(-c2cc(/C=C3\C(=O)Nc4cc(Cl)ccc43)[nH]n2)cc1OC`, the growth in the assay with DU-145 prostate was 96.4%; in the assay on K-562 leukemia, 33.1%; in the assay on MALME-3M melanoma, 37.7%; in the assay with MDA-MB-231 breast it was 78.2%; in the assay on RXF 393 renal, 73.1%; in the assay on SF-268 CNS, 74.4%. Besides, the growth was 47.6% with SF-295 CNS, 69.1% in the assay on SF-539 CNS, 114% with UACC-257 melanoma and 68% in the assay on M14 melanoma.

Regarding `O=C(COCc1c(-c2ccccc2)no[n+]1[O-])Nc1nc(-c2ccc(Cl)cc2)cs1`, the growth in the assay on DU-145 prostate is 109%; in the assay with K-562 leukemia, 108%; with MALME-3M melanoma, 97.8%; with MDA-MB-231 breast, 99.9%; in the assay with RXF 393 renal, 112%; in the assay on SF-268 CNS, 97.9%. Further, the growth with SF-295 CNS was 101%; with SF-539 CNS, 109%; with UACC-257 melanoma it was 96.5%; in the assay on M14 melanoma, 108%.

For `CCOC(=O)c1ccc(N(C=O)CCC(=O)CCl)cc1`, the growth is -25.8% (active) with DU-145 prostate; 4.03% (active) with K-562 leukemia; 45.1% with MALME-3M melanoma; -16.5% (active) in the assay on MDA-MB-231 breast; -37.7% (active) with RXF 393 renal; 6.04% (active) in the assay with SF-268 CNS. For the same compound, the growth was -16.1% (active) in the assay with SF-295 CNS, -31.2% (active) in the assay on SF-539 CNS, 39% in the assay with UACC-257 melanoma and -5.18% (active) with M14 melanoma.

Regarding `NCCNc1ccc2cc(-c3nc4ccccc4[nH]3)c(=O)oc2c1`, the growth in the assay with DU-145 prostate is 103%; in the assay on K-562 leukemia, 81.3%; with MALME-3M melanoma it was 105%; in the assay on MDA-MB-231 breast, 66%; in the assay with RXF 393 renal, 108%; in the assay on SF-268 CNS it was 92.3%. The growth with SF-295 CNS was 98.2%; in the assay with SF-539 CNS, 94.2%; with UACC-257 melanoma, 98.6%; in the assay with M14 melanoma it was 104%.

Regarding `C#CCn1c(-c2cccc(OCCCCl)c2)nc2c1c(=O)n(C)c(=O)n2C`, the growth in the assay with DU-145 prostate was 65.5%; in the assay on K-562 leukemia, 12.7%; in the assay on MALME-3M melanoma it was 84.4%; in the assay on MDA-MB-231 breast, 75.2%; in the assay on RXF 393 renal, 104%; in the assay on SF-268 CNS, 67.1%. Moreover, the growth with SF-295 CNS was 87.3%; in the assay on SF-539 CNS, 86%; in the assay with UACC-257 melanoma, 104%; with M14 melanoma, 52.8%.

Take `CN(C)c1ccc2c(c1)OC(N)=C(C#N)C2c1ccc2c(c1)CCO2` (stereo not given): the growth with DU-145 prostate was 26.7%; in the assay on K-562 leukemia, 17%; in the assay with MALME-3M melanoma, 87.5%; with MDA-MB-231 breast it was 21.7%; with RXF 393 renal, 23.5%; in the assay on SF-268 CNS, 47.7%. Also, the growth in the assay on SF-295 CNS is -3.28% (active); in the assay with SF-539 CNS, -0.663% (active); in the assay on UACC-257 melanoma it was 58%; in the assay on M14 melanoma it was 10%.

The values above are taken from PubChem BioAssay (NCI).
